# From PubChem BioAssay (EPA / NIEHS)
# Several values for one entry are separate records, joined by “and”; a condition that tells them apart may be missing. Equal values may be shown once. Inconclusive results are not listed. Activity calls are given as the source filed them. Rule for the calls: active = hit-call score of the fitted dose curve at least 0.9, where 1 is the maximum; inconclusive = response in the unintended direction; inactive = score below 0.9.
# Test system: DIO3 (gene 1735)
# Assay: CCTE_GLTED_hDIO3: CCTE's human Deiodinase 3 (DIO3) Inhibition Assay, Great Lakes Toxicology and Ecology Division (GLTED) Lab (AID 2284055);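 for AC50: potency is for inhibition seen as loss of released iodide signal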
# Procedure, shortened: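 Enzyme activity is tracked as iodide release from substrate by recombinant human DIO3 over 3 h with chemical present. A second Sandell-Kolthoff step converts iodide to an absorbance signal, fitted relative to DMSO.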
Compound,AC50,outcome
CC1=C(/C=C/C(C)=C/C=C/C(C)=C/C(=O)O)C(C)(C)CCC1,34.7 µM (active),
CCC(=C(c1ccc(O)cc1)c1ccc(OCCN(C)C)cc1)c1ccccc1,58.4 µM (active),
ClC1=C(Cl)C(Cl)(Cl)C(Cl)=C1Cl,3.14 µM (active),
NC(=O)N(O)[C@@H]1C=C[C@H](Oc2cccc(Oc3ccc(F)cc3)c2)C1,30.5 µM (active),
CN1CCN(c2ccccc2/C=C2\SCCN(c3ccc(Cl)c(Cl)c3)C2=O)CC1,,inactive
Cc1oc(-c2ccccc2)nc1CCOc1ccc(C[C@H](Nc2ccccc2C(=O)c2ccccc2)C(=O)O)cc1,67.5 µM (active),
CCCCCCCCCCCCc1ccccc1S(=O)(=O)O,40 µM (active),
CC(=O)NC1(c2cccc(F)c2)CCN(CC[C@@]2(c3ccc(Cl)c(Cl)c3)CN(c3ccccc3)C(=O)CO2)CC1,,inactive
c1ccc2cc3c(ccc4ccccc43)cc2c1,65.8 µM (active),
CC(C)(C)c1ccc(O)c(C(C)(C)C)c1,96.5 µM (active),
CCCCCCCCCCCCN1CCCC1=O,87.8 µM (active),
CCCCCCCCCCCCCC[N+](C)(C)C,7.85 µM (active),

# Test system: not listed separately
# Assay: CCTE_Shafer_MEA_dev_LDH: CCTE's Lactate Dehydrogenase Assay for Cytotoxicity in the Neural Network Formation Assay, Shafer Lab (AID 2284068);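 note: exposure for twelve days from plating with re-dosing on DIV 5 and 9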
# Procedure, shortened: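 Rat cortical primary neurons, MEA culture; dosing day 0–12, full medium plus compound exchange DIV 5, 9. Read-out: LDH enzyme activity, spectrophotometric. DMSO = negative control/baseline; signal loss → cytotoxicity.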
Compound,AC50,outcome
CC1=C(/C=C/C(C)=C/C=C/C(C)=C/C(=O)O)C(C)(C)CCC1,19 µM (active),
c1ccc2c(c1)Cc1ccccc1-2,,inactive
CC#C[C@]1(O)CC[C@H]2[C@@H]3CCC4=CC(=O)CCC4=C3[C@@H](c3ccc(N(C)C)cc3)C[C@@]21C,16.4 µM (active) and 25.1 µM (active),
OCCC(F)(F)C(F)(F)C(F)(F)C(F)(F)C(F)(F)C(F)(F)C(F)(F)C(F)(F)F,28.5 µM (active),
c1ccc2cc3c(ccc4ccccc43)cc2c1,,inactive
C=C(C)C(=O)OCCC(F)(F)C(F)(F)C(F)(F)C(F)(F)C(F)(F)C(F)(F)F,,inactive
c1ccc2c(c1)ccc1ccccc12,,inactive
